KCNH2 3.1 inh = blocks the human KCNH2 3.1 channel isoform; actives 0.95% (n = 340,000); U2OS KCNH2 3.1, thallium flux FluxOr; stronger effect = lower value; AID 720553; activity change, % (tested at about 1.8 µM);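 active = maximum activity change below -70%; inconclusive = maximum activity change from -70% to -50%; inactive = maximum activity change above -50%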;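 note: thallium influx rate constant from kinetic fluorescence after stimulation buffer; % is set by controls: 0 for no effect and ±100 for the full control effect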
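FluxOr-based Tl+ influx in U2OS cells transduced with KCNH2 3.1 virus; rate constants normalized to DMSO controls.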
hERG WT inh = KCNH2 (human, wildtype) channel inhibition. activity change, % at 1.84 µM. U2OS, BacMam KCNH2, thallium flux FluxOr; stronger effect = lower value. AID 720551. actives 0.37% (n = 340,000). Q12809;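 active = maximum activity change below -70%; inconclusive = maximum activity change between -70% and -50%; inactive = maximum activity change above -50%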; note: % is set by controls: 0 for no effect and ±100 for the full control effect
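U2OS cells were transduced with wild-type KCNH2 virus (2.03 x 10^8 / mL) for 4 h at room temperature, then cultured overnight at 37 C. Thallium flux was read with FluxOr dye. Rate constants were normalized to DMSO controls.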
MLL CXXC-DNA inh = inhibitors of human MLL CXXC domain-DNA interaction | AID 2662 | Q03164 | Potency, µM (series often up to 115 µM), without a hit: at the highest dose activity change, negative = inhibition, usual class: inhibitors | MLL-CXXC / FITC-HOXA9 DNA fluorescence polarization | actives 0.037% (n = 290,000); active = well fitted inhibition curve with a large enough effect in the polarisation, with a control signal flat, not every such curve was filed as active; inconclusive = small, poorly fitted or top-dose-only effect, or effect the other way, or a change in a side signal; inactive = no such curve, though single readings can be large or run the other way; the % refers to the polarisation; note: potency is the fitted concentration of half-maximal effect
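Fluorescence polarization: 7 uM MLL-CXXC (stock) preincubated 5 min with compounds, then 50 nM fluorescein-HOX-A9 DNA (stock) added; 30 min ambient. Buffer 50 mM Tris-HCl pH 7.5, 50 mM NaCl, 1 mM DTT, 0.05% BSA.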
Menin-MLL FL inh = menin-MLL binding inhibition, fluorescein peptide; Fluorescence polarization, fluorescein-MLL peptide displacement from menin; FP activity change, % at 61.4 µM; 290,000 tested, under 10 active; active = well fitted curve in the direction sought with a large enough effect in the polarisation, not every such curve was filed as active; inconclusive = small, poorly fitted or top-dose-only effect, or effect the other way, or a change in a side signal; inactive = no such curve, though single readings can be large or run the other way; the % refers to the polarisation; note: % of control where 0% means no effect
Menin-MLL TR inh = menin-MLL binding inhibition, Texas Red mutant peptide | Potency, µM (titrated, usually from 61.6 µM), inactives show at the highest dose FP activity change, negative = inhibition, hits mostly inhibitors | Menin + Texas Red MLL mutant peptide, fluorescence polarization | AID 1768 | O00255 | actives 0.23% (n = 270,000); active = well fitted inhibition curve with a large enough effect in the polarisation, with a control signal flat, not every such curve was filed as active; inconclusive = small, poorly fitted or top-dose-only effect, or effect the other way, or a change in a side signal; inactive = no such curve, though single readings can be large or run the other way; the % refers to the polarisation; note: potency is the fitted concentration of half-maximal effect; % of control where 0% means no effect
Target sequence (O00255 whole entry, looked up): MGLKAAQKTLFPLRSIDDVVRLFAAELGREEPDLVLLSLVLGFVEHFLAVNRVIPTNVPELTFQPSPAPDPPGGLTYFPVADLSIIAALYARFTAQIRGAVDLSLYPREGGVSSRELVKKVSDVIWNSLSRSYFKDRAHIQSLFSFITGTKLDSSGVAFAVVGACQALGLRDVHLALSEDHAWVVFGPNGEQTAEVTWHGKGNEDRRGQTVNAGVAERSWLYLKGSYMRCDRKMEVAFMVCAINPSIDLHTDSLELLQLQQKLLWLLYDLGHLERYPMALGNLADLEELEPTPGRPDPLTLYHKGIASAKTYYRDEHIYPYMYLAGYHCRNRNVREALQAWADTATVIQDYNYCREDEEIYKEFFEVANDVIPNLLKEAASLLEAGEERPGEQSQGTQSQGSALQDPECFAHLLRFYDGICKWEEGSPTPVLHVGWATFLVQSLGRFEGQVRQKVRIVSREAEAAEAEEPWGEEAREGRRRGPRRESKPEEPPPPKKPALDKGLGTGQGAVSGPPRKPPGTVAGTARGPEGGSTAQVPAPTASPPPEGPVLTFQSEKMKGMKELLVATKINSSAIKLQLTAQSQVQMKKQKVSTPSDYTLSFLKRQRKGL
Active calls of the source: *. Rows were chosen to be rich in hits. Some 1.1% of all compounds tested hit in one or more screens of this group.

Results for O=C(N/N=C/c1ccccn1)c1cccc([N+](=O)[O-])c1 ?
KCNH2 3.1 inh: -5.5; hERG WT inh: 3.4; MLL CXXC-DNA inh: 8.8%; Menin-MLL FL inh: -0.2; Menin-MLL TR inh: -2.7%

Results for COc1ccc(NC(=O)c2ccc(-c3ccccc3)cc2)cc1NS(=O)(=O)c1ccc(F)cc1 ?
KCNH2 3.1 inh: -77.4*; hERG WT inh: -2.1; MLL CXXC-DNA inh: inconclusive; Menin-MLL FL inh: -0.8; Menin-MLL TR inh: 0.0%

What do the screens show for `CC(C)n1cc(CN2CCCC(C(=O)Nc3cccc(-c4cc5ccccc5[nH]4)c3)C2)cn1` (stereo not drawn)?
KCNH2 3.1 inh: -94.6*; hERG WT inh: -19.3; MLL CXXC-DNA inh: -2.0%; Menin-MLL FL inh: -4.2; Menin-MLL TR inh: 21.2%

Results for Cc1ccc(Nc2nc(N)nc(CN3CCN(C)CC3)n2)cc1C ?
MLL CXXC-DNA inh: 5.0%; Menin-MLL FL inh: 0.5; Menin-MLL TR inh: -0.6%

What do the screens show for `COc1ccccc1-c1cn[nH]c1-c1ccc(OCc2ccc(F)cc2)cc1O`?
KCNH2 3.1 inh: 2.3; hERG WT inh: -2.1; MLL CXXC-DNA inh: -0.4%; Menin-MLL FL inh: 2.2

Results for COc1cc(NC(=O)c2cc3ccccc3o2)ccc1NC(=O)c1ccco1 ?
KCNH2 3.1 inh: -81.5*; hERG WT inh: 13.7; MLL CXXC-DNA inh: -9.7%; Menin-MLL FL inh: -2.6; Menin-MLL TR inh: inconclusive

Results for Cc1ccc(C(=O)c2c3ccc(C(F)(F)F)cc3[n+]([O-])n2CCCN)cc1 ?
KCNH2 3.1 inh: -84.7*; hERG WT inh: -39.8

Results for COc1ccccc1CNC(=O)[C@@H](NC(=O)C1CCN(C(=O)[C@@H]2CCCN2)CC1)C(C)C ?
KCNH2 3.1 inh: -4.7; hERG WT inh: -4.0; MLL CXXC-DNA inh: 9.5%; Menin-MLL FL inh: 1.0; Menin-MLL TR inh: -12.2%

How did Cc1ccc(-c2nc(Nc3cccc(O)c3)c3ccccc3n2)cc1 do in these assays?
KCNH2 3.1 inh: -3.9; MLL CXXC-DNA inh: 1.3%; Menin-MLL FL inh: 1.9; Menin-MLL TR inh: inconclusive

How did CC1CCCCN1C(=O)c1ccc(NC(=O)c2ccccc2Cl)cc1 (stereo not drawn) do in these assays?
KCNH2 3.1 inh: inconclusive; hERG WT inh: -201.7*; MLL CXXC-DNA inh: 1.1%; Menin-MLL FL inh: 1.4; Menin-MLL TR inh: -0.2%

What do the screens show for `COc1ccc(S(=O)(=O)N2CCN(CC(=O)Nc3ccccc3OC)CC2)cc1`?
KCNH2 3.1 inh: -36.1; hERG WT inh: 1.0; MLL CXXC-DNA inh: 11.2%

What do the screens show for `CC(NC(=O)Cc1ccc(S(=O)(=O)N2CCOCC2)s1)c1ccc(Br)cc1` (stereo not drawn)?
KCNH2 3.1 inh: -35.9; hERG WT inh: 3.3

What do the screens show for `O=C(COC(=O)C1COc2ccccc2O1)NC(=O)NC1CCCC1` (stereo not drawn)?
KCNH2 3.1 inh: -143.3*; hERG WT inh: -197.8*; MLL CXXC-DNA inh: 11.1%; Menin-MLL FL inh: 3.5; Menin-MLL TR inh: 20.5%

How did NS(=O)(=O)c1cccc(NS(=O)(=O)c2ccc(/C=C/C(=O)OCC(=O)c3ccc(Br)cc3)cc2)c1 do in these assays?
KCNH2 3.1 inh: 2.1; hERG WT inh: -14.0; MLL CXXC-DNA inh: -12.7%; Menin-MLL FL inh: 0.2; Menin-MLL TR inh: 28.2µM*

Results for CCCCN(C)C(=S)Nc1ccsc1C(=O)OC ?
KCNH2 3.1 inh: -154.5*; hERG WT inh: -7.4; MLL CXXC-DNA inh: -3.5%; Menin-MLL FL inh: 7.0; Menin-MLL TR inh: 2.1%

Results for O=C(NCCc1ccccc1)c1cccc(S(=O)(=O)NCc2ccccc2)c1 ?
KCNH2 3.1 inh: -0.3; hERG WT inh: -3.9

How did Cc1c(NS(C)(=O)=O)cccc1-c1nc2cccnc2s1 do in these assays?
KCNH2 3.1 inh: -0.7; hERG WT inh: 2.1; MLL CXXC-DNA inh: 0.2%; Menin-MLL FL inh: 3.1

How did O=C(N/N=C/c1cc([N+](=O)[O-])ccc1Cl)c1cnccn1 do in these assays?
KCNH2 3.1 inh: -188.4*; hERG WT inh: -144.0*; MLL CXXC-DNA inh: 10.0%; Menin-MLL FL inh: -2.2; Menin-MLL TR inh: 0.1%

Results for COc1cccc([C@@H]2Oc3ccc(OC)cc3C(=O)[C@H]2OC(=O)NCCOc2ccccc2)c1 ?
Menin-MLL FL inh: 1.7; Menin-MLL TR inh: 5.7%

What do the screens show for `COC(=O)C1CN(Cc2ccccc2)C(=O)C1=O` (stereo not drawn)?
KCNH2 3.1 inh: 12.5; hERG WT inh: -2.7

Results for COC(=O)c1sccc1NC(=O)Nc1ccc(C(C)=O)cc1 ?
KCNH2 3.1 inh: -79.4*; hERG WT inh: 16.3; MLL CXXC-DNA inh: -10.4%

Results for Cc1cc(C(=O)Nc2ccc(C(=O)O)cc2)c(C)o1 ?
KCNH2 3.1 inh: 11.3; hERG WT inh: -12.1; MLL CXXC-DNA inh: 5.5%; Menin-MLL FL inh: 1.1; Menin-MLL TR inh: -0.5%

How did CN(CC(=O)Nc1ccccc1Br)C(=O)c1ccncc1 do in these assays?
KCNH2 3.1 inh: -104.6*; hERG WT inh: 1.8; MLL CXXC-DNA inh: 12.6%

How did Cc1sc2ncnc(NCC3(N4CCOCC4)CCCCC3)c2c1C do in these assays?
KCNH2 3.1 inh: -72.3*; hERG WT inh: -18.6; MLL CXXC-DNA inh: -3.7%; Menin-MLL FL inh: 0.2; Menin-MLL TR inh: -7.2%

What do the screens show for `COC(=O)c1ccsc1NC(=O)CSc1nnnn1-c1ccccc1SC`?
KCNH2 3.1 inh: -88.4*; hERG WT inh: -22.4; MLL CXXC-DNA inh: 10.0%; Menin-MLL FL inh: 3.3; Menin-MLL TR inh: -1.8%

What do the screens show for `Cc1ccc(NC(=O)C2CCN(S(=O)(=O)c3ccc(F)cc3)CC2)cc1`?
KCNH2 3.1 inh: 0.8; hERG WT inh: -3.1; MLL CXXC-DNA inh: 2.8%; Menin-MLL FL inh: 0.1; Menin-MLL TR inh: 11.3%

Results for c1ccc(COc2ncnc3c2ncn3CCCN2CCN(Cc3cccc4ccccc34)CC2)cc1 ?
KCNH2 3.1 inh: inconclusive; hERG WT inh: 7.4

Results for O=C(Nc1ccnn1C1CCN(CCCc2ccccc2)CC1)c1cccc(F)c1 ?
KCNH2 3.1 inh: -104.2*; hERG WT inh: -89.5*; MLL CXXC-DNA inh: -1.4%

How did Cc1c(NC(=O)C(C)OC(=O)c2cc(Cl)ccc2O)c(=O)n(-c2ccccc2)n1C (stereo not drawn) do in these assays?
KCNH2 3.1 inh: -1.6; hERG WT inh: -9.3; MLL CXXC-DNA inh: 0.6%

How did O=C(CC12CC3CC(CC(C3)C1)C2)NC(=S)Nc1ccc(CN2CCOCC2)cc1 do in these assays?
KCNH2 3.1 inh: -76.5*; hERG WT inh: -0.1; MLL CXXC-DNA inh: -3.8%; Menin-MLL FL inh: 1.6; Menin-MLL TR inh: -10.7%

How did CCOC(=O)C1=C(C)NC(C)=C(C(=O)OCC)C1C(=O)OCC(=O)NC(C)c1ccccc1 (stereo not drawn) do in these assays?
KCNH2 3.1 inh: -10.8; hERG WT inh: -103.6*

Results for O=C(N/N=C/c1ccccn1)c1ccc(NC(=O)c2cccc([N+](=O)[O-])c2)cc1 ?
KCNH2 3.1 inh: -70.6*; hERG WT inh: -6.4; MLL CXXC-DNA inh: -14.4%; Menin-MLL FL inh: 2.5; Menin-MLL TR inh: inconclusive

How did CC(CCN1C(Nc2ccccc2)=NC[C@@H]1Cc1ccccc1)c1ccccc1 (stereo partly drawn) do in these assays?
KCNH2 3.1 inh: -82.1*; hERG WT inh: -1.6; MLL CXXC-DNA inh: inconclusive; Menin-MLL FL inh: 1.4; Menin-MLL TR inh: -10.0%

Screens from PubChem.
